Drawing on PubChem BioAssay (EPA / NIEHS), this text covers outcome and AC50 for eight compounds.

Records with an inconclusive call do not appear. The source made the active and inactive calls. The calls were made as follows, unless noted: active = hit-call score of the fitted dose curve at least 0.9, where 1 is the maximum; inactive = score below 0.9.

Experiment [1] in a line: BSK_LPS_PGE2: BioMAP Diversity Plus: LPS Assay for Prostaglandin E2 (PGE2) Biomarker Activity (AID 2283082).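 As to AC50: secreted prostaglandin E2 measured by ELISA in LPS-stimulated co-culture.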 The following applies: primary human HUVEC with PBMC; actives raise or lower the signal. An outline of the steps:
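Compounds were added to the LPS co-culture of endothelium and PBMC, and PGE2 was measured by ELISA after 24 h. Responses in either direction were fitted with DMSO as baseline.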

Read-out in experiment [2]: Tissue Factor, F3 (gene 2152)
The experiment is described as follows: BSK_LPS_TissueFactor: BioMAP Diversity Plus: LPS Assay for Tissue Factor Biomarker Activity (AID 2283084). The following applies: primary human HUVEC with PBMC; actives raise or lower the signal. Put shortly:
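Compound was added to an endothelial cell/PBMC co-culture, and after 24 h tissue factor (CD142) was read by ELISA. Gain or loss of signal was fitted against a DMSO baseline, and parallel SRB staining (560 nm) tracked overt cytotoxicity.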

Read-out in experiment [3]: Tumor necrosis factor (Homo sapiens) (UniProt P01375)
The experiment is described as follows: BSK_LPS_TNFa: BioMAP Diversity Plus: LPS Assay for Tumour Necrosis Factor alpha (TNFa) Biomarker Activity (AID 2283085).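 As to AC50: TNFa protein level quantified by ELISA in the co-culture.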 Conditions: primary human HUVEC with PBMC; actives raise or lower the signal. An outline of the steps: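 Cells (umbilical vein endothelium plus peripheral blood mononuclear cells) were dosed with chemical, incubated 24 h, then TNFa was quantified by ELISA; values derive from bidirectional fitting with DMSO as baseline.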

Read-out in experiment [4]: Vascular cell adhesion molecule 1 (VCAM1), VCAM1 (gene 7412)
Put plainly: BSK_LPS_VCAM1: BioMAP Diversity Plus: LPS Assay for Vascular cell adhesion molecule 1 (VCAM1) Biomarker Activity (AID 2283086). The following applies: primary human HUVEC with PBMC; actives raise or lower the signal. Put shortly: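 Cells are dosed in an LPS-stimulated endothelial/mononuclear co-culture and, after 24 h, VCAM-1 is quantified by ELISA. Activity in either direction is fitted relative to the DMSO negative control.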

Read-out in experiment [5]: CD38, CD38 (gene 952)
The experiment is described as follows: BSK_SAg_CD38: BioMAP Diversity Plus: SAg Assay for CD38 Biomarker Activity (AID 2283087). Conditions: primary human HUVEC with PBMC; actives raise or lower the signal. An outline of the steps: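 CD38 quantified by ELISA (fluorescence) in a superantigen-activated endothelial cell–PBMC co-culture at 24 h post-dose. Activity fitted in both directions relative to DMSO; parallel SRB and Alamar Blue cytotoxicity read-outs.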

Read-out in experiment [6]: CD40, CD40 (gene 958)
Put plainly: BSK_SAg_CD40: BioMAP Diversity Plus: SAg Assay for CD40 Biomarker Activity (AID 2283088). Conditions: primary human HUVEC with PBMC; actives raise or lower the signal. Put shortly: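 CD40 is measured by fluorescence ELISA in an endothelial/PBMC primary human co-culture at 24 h post-dose. Fitting is bidirectional, DMSO baseline. Parallel SRB staining (560 nm) flags cytotoxicity.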

Read-out in experiment [7]: CD69, CD69 (gene 969)
Put plainly: BSK_SAg_CD69: BioMAP Diversity Plus: SAg Assay for CD69 Biomarker Activity (AID 2283089). Conditions: primary human HUVEC with PBMC; actives raise or lower the signal. Put shortly:
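Primary human vascular co-culture (umbilical vein endothelium with peripheral blood mononuclear cells) exposed to test chemical for 24 h. CD69 levels quantified by fluorescence ELISA; DMSO served as negative control for bidirectional fitting.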

Read-out in experiment [8]: Monocyte Chemoattractant Protein-1 (MCP1), CCL2 (gene 6347)
The experiment is described as follows: BSK_SAg_MCP1: BioMAP Diversity Plus: SAg Assay for Monocyte Chemoattractant Protein-1 (MCP1) Biomarker Activity (AID 2283090). The following applies: primary human HUVEC with PBMC; actives raise or lower the signal. Put shortly:
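Values derive from bidirectional fitting of ELISA-measured MCP1 against DMSO controls. Readings were taken 24 h after dosing human vascular endothelial cells co-cultured with peripheral blood mononuclear cells under superantigen stimulation.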

Read-out in experiment [9]: E-selectin (Homo sapiens) (UniProt P16581)
The experiment is described as follows: BSK_SAg_Eselectin: BioMAP Diversity Plus: SAg Assay for Eselectin Biomarker Activity (AID 2283091). Conditions: primary human HUVEC with PBMC; actives raise or lower the signal. Put shortly:
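Cell-surface E-selectin is read by ELISA at 24 h in the SAg co-culture of HUVEC and PBMC. Curves are fitted in both directions relative to DMSO. Parallel SRB total-protein staining tracks overt toxicity.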

Read-out in experiment [10]: Monokine induced gamma interferon (MIG), CXCL9 (gene 4283)
The experiment is described as follows: BSK_SAg_MIG: BioMAP Diversity Plus: SAg Assay for Monokine induced gamma interferon (MIG) Biomarker Activity (AID 2283092). The following applies: primary human HUVEC with PBMC; actives raise or lower the signal. An outline of the steps:
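Endothelial cells and PBMC were co-cultured, exposed to test chemicals, and sampled 24 h later. MIG was measured by ELISA, and responses were fitted in both directions relative to DMSO.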

A short description of experiment [11]: BSK_SAg_PBMCCytotoxicity: PBMC Cytotoxicity Assessment in the BioMAP Diversity Plus: SAg Assay (AID 2283093).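 Also: PBMC viability measured as Alamar Blue reduction fluorescence at 546/580 nm; fitted both ways against DMSO so a hit may be loss or gain of signal.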 Conditions: primary human HUVEC with PBMC. An outline of the steps:
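Alamar Blue reduction (6 h, ex/em 546/580 nm) read after 90 h culture of PBMC pre-dosed 1 h then stimulated with SEB plus TSST-1, 20 ng/mL each. Gain or loss of signal fitted relative to DMSO.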

Read-out in experiment [12]: Interleukin-8 (IL8), CXCL8 (gene 3576)
Put plainly: BSK_SAg_IL8: BioMAP Diversity Plus: SAg Assay for Interleukin-8 (IL8) Biomarker Activity (AID 2283094). Conditions: primary human HUVEC with PBMC; actives raise or lower the signal. An outline of the steps:
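Chemicals were dosed onto a human endothelial–PBMC co-culture, and IL-8 was quantified by ELISA after 24 h. Both increases and decreases were fitted relative to DMSO.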

The nature of experiment [13]: BSK_SAg_Proliferation: Cell Proliferation Assessment in the BioMAP Diversity Plus: SAg Assay (AID 2283095).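 Also: relative cell number as total protein by SRB absorbance in sub-confluent culture.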 Conditions: primary human HUVEC with PBMC. An outline of the steps: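 Absorbance of sulforhodamine B at 560 nm reports total protein in a human vascular endothelial/PBMC co-culture after 96 h chemical exposure. Gain or loss of signal is fitted in both directions against DMSO.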

The nature of experiment [14]: BSK_SAg_SRB: Viability Assessment in the BioMAP Diversity Plus: SAg Assay (AID 2283096).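 Also: cells read one day after compound addition; hits may be either gain or loss of signal compared with DMSO.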 The following applies: primary human HUVEC with PBMC. An outline of the steps:
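SRB absorbance at 560 nm served as the viability read-out. Cells (HUVEC plus peripheral blood mononuclear cells) were TCA-fixed and stained 24 h post-dosing; activity fitted in both directions against DMSO controls.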

Read-out in experiment [15]: Macrophage colony-stimulating factor (MCSF), CSF1 (gene 1435)
The experiment is described as follows: BSK_LPS_MCSF: BioMAP Diversity Plus: LPS Assay for Macrophage colony-stimulating factor (MCSF) Biomarker Activity (AID 2283083). Conditions: primary human HUVEC with PBMC; actives raise or lower the signal. Put shortly:
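Bidirectional fitting against DMSO was applied to M-CSF levels read by ELISA at 24 h post-dose. The system pairs human umbilical vein endothelium with peripheral blood mononuclear cells; parallel SRB staining tracked cytotoxicity.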

Experiment [16] deals with human CYP2A6, CYP2A6 (gene 1548) (UniProt P11509). The experiment is described as follows: NVS_ADME_hCYP2A6: NovaScreen (NVS) CYP450-related Enzyme Activity (ADME) Assay for human CYP2A6 (AID 2283099; active = hit-call score of the fitted dose curve at least 0.9, where 1 is the maximum). Put shortly:
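Compounds screened at 10 uM (duplicate) and, if active, titrated to a 20 uM top concentration against insect-cell-expressed CYP2A6. Loss of fluorescent product signal after 0.5 h, relative to acetonitrile baseline, indicates inhibition.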

Chain of E-selectin (Homo sapiens) (P16581 whole entry, looked up): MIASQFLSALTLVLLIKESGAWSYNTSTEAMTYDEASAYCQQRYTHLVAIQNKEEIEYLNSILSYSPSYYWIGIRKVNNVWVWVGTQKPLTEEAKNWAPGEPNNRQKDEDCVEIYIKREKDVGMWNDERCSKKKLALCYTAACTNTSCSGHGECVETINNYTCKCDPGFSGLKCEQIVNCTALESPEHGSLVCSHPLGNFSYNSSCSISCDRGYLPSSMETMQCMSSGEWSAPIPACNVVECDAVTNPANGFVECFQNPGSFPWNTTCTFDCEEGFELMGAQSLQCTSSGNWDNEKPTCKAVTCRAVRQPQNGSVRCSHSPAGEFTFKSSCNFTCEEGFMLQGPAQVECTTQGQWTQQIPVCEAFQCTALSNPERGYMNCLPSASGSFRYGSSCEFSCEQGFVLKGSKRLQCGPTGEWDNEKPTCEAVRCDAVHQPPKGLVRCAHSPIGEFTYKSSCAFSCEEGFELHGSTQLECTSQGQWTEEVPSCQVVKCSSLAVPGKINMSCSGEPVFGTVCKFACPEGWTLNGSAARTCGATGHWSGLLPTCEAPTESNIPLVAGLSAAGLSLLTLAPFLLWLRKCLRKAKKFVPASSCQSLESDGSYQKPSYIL
Chain of Tumor necrosis factor (Homo sapiens) (P01375 whole entry, looked up): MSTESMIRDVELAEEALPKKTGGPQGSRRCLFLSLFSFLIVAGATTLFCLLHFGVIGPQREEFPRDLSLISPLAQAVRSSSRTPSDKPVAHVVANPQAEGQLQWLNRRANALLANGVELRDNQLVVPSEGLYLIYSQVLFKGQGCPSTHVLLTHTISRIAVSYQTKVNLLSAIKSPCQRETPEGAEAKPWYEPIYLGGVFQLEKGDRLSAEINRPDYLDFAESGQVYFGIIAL
Chain of human CYP2A6, CYP2A6 (gene 1548) (P11509 whole entry, looked up): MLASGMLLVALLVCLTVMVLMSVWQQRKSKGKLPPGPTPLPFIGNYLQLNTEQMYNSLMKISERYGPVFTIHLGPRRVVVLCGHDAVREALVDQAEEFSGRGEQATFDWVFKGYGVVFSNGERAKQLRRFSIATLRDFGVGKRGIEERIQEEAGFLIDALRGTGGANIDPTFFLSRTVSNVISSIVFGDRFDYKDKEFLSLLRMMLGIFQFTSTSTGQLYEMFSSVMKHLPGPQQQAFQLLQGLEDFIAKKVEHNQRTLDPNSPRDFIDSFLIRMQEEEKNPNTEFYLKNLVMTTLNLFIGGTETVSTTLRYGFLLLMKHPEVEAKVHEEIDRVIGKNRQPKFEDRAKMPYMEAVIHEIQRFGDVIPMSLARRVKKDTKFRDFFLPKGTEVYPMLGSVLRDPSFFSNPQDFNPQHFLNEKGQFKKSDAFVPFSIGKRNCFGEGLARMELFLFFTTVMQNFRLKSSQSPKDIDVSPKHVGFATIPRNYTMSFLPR

On to `CN(C)C(=O)Nc1ccc(Cl)cc1`, for which the outcome in experiment [1], in [2], in experiment [3], in [4], in [5] and in experiment [6] was inactive. Besides, the outcome in [7], in experiment [8], in experiment [9], in experiment [10], in experiment [11] and in experiment [12] was inactive. For the same compound, in experiment [14], the outcome was inactive. In addition, the AC50 in [13] is 20 µM (active).

On to `CCCCOC(=O)c1ccccc1C(=O)OCc1ccccc1`, for which the AC50 in experiment [1] is 8.72 µM (active); in experiment [4] it was 10.7 µM (active); in experiment [12], 20 µM (active); in [13], 20 µM (active); in experiment [14] it was 10.8 µM (active). In addition, the result in experiment [15], in experiment [2], in experiment [5], in experiment [6], in experiment [7] and in experiment [8] was inactive. The outcome in experiment [9], in [10] and in [11] was inactive.

On to `CO[C@@H]1[C@H](OC(=O)NC(=O)CCl)CC[C@]2(CO2)[C@H]1[C@@]1(C)O[C@@H]1CC=C(C)C`, for which the concentration at half-maximal activity (AC50) in experiment [1] was 6.2 µM (active); in experiment [3], 10 µM (active); in experiment [4], 7.31 µM (active); in experiment [5], 6.2 µM (active); in experiment [6], 7.52 µM (active); in experiment [9], 3.89 µM (active). Also, the figures for the AC50 in experiment [12] and in experiment [13] were 2.58 µM (active) and 2.45 µM (active), respectively. Moreover, the outcome in [2], in [7], in [8], in [10], in experiment [11] and in experiment [14] was inactive.

With `CC(O)CCO` (stereo not drawn), the outcome in [1], in experiment [15], in [2], in experiment [4], in experiment [5] and in experiment [6] was inactive. For the same compound, the result in experiment [7], in [8], in experiment [9], in experiment [10], in [11] and in experiment [12] was inactive. For the same compound, the outcome in [13] and in experiment [14] was inactive.

Turning to `Cc1cccc(N)c1N`, the AC50 in [1] is 20 µM (active); in [15] it was 7.16 µM (active); in experiment [4], 14.3 µM (active). Further, the result in experiment [2], in experiment [5], in experiment [6], in experiment [7], in experiment [8] and in [9] was inactive. For the same compound, the outcome in experiment [10], in experiment [11], in experiment [12], in [13], in experiment [14] and in [16] was inactive.

Turning to `COC(=O)c1ccccc1N`, the outcome in experiment [1], in experiment [15], in experiment [2], in [4], in experiment [5] and in experiment [6] was inactive. In addition, the outcome in experiment [7], in experiment [8], in experiment [9], in [10], in experiment [11] and in experiment [12] was inactive. Also, the result in [13] and in experiment [14] was inactive.

As to `Cc1ccc(N)c(N)c1`, the AC50 was 20 µM (active) in [1], 9.77 µM (active) in experiment [4], 7.11 µM (active) in experiment [6] and 4.36 µM (active) in [9]. For the same compound, the result in experiment [2], in experiment [3], in experiment [5], in experiment [7], in [8] and in [10] was inactive. The result in experiment [11], in experiment [12], in experiment [13] and in experiment [14] was inactive.

Take `CC(C)N(Cc1ccccc1)C(=O)C(C)(C)C`: the result in [1], in experiment [2], in [3], in experiment [4], in experiment [5] and in [6] was inactive. The outcome in [7], in experiment [8], in experiment [9], in experiment [10], in experiment [11] and in experiment [12] was inactive. In addition, the result in experiment [13] and in [14] was inactive.
